Rows were chosen to be rich in hits. Some 11% of all compounds tested hit in one or more screens of this group.
VACV mCherry inh = inhibitors of vaccinia virus infection (mCherry reporter signal). Vaccinia virus mCherry reporter infection, fluorescence. Potency, µM (top dose mostly 36.5 µM), for inactives: at the top dose activity change, negative = inhibition, usual class: inhibitors. 310,000 compounds, 0.63% hits; calls by dose curve; tested in A549 cells; further: on the % scale 0 is the no-effect control and ±100 the full control effect; nearly all actives have a fitted effect of over 35% in size
Pf growth 48h = inhibits P. falciparum growth in the first generation, 48 h; P. falciparum luciferase growth in erythrocytes, 48 h; Potency, µM (highest dose often 28.7 µM), for inactives: at the highest dose activity change, negative = inhibition, most hits filed as inhibitors; 310,000 compounds, 5.9% hits; AID 504832; further: on the % scale 0 is the no-effect control and ±100 the full control effect
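Cell-based growth assay: transgenic P. falciparum expressing firefly luciferase, cultured in red cells within RPMI 1640 containing 0.5% w/v Albumax, 24 mM bicarbonate and gentamycin. A drop in luciferase activity indicates inhibition.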
VACV Venus inh = vaccinia inhibition (Venus reporter); Vaccinia virus Venus reporter expression, fluorescence; Potency, µM (doses to about 36.5 µM), inactives show at the highest dose activity change, negative = inhibition, hits mostly inhibitors; 330,000 compounds, 0.46% hits; AID 720580; calls by dose curve; tested in A549 cells; further: on the % scale 0 is the no-effect control and ±100 the full control effect; nearly all actives have a fitted effect of over 30% in size
HCV inhibitor = blocks hepatitis C virus | Huh7.5.1 HCVcc-Cre infection, luciferase reporter, 44 h | Potency, µM (titrated, usually from 41.8 µM), inactives show at the highest dose activity change, negative = inhibition, usual class: inhibitors | 340,000 compounds, 3.4% hits; further: on the % scale 0 is the no-effect control and ±100 the full control effect
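Reporter virus HCVcc-Cre (~0.5 moi) infects cells exposed to compound; seeding density 1,000 cells/well with 4 h settling beforehand. Luminescence, 15 sec read, taken 44 h post-infection following a 15 min RT substrate incubation.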
Pf growth 96h = P. falciparum growth inhibition at 96 hour, primary screen for plastid delayed-death inhibitors; Potency, µM (highest dose often 28.7 µM), inactives show at the highest dose activity change, negative = inhibition, actives largely listed as inhibitors; P. falciparum luciferase reporter growth, 96 h; 320,000 compounds, 6.9% hits; AID 504834; further: on the % scale 0 is the no-effect control and ±100 the full control effect
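P. falciparum expressing integrated firefly luciferase, in erythrocytes at 2% hematocrit, 0.05% parasitemia, incubated with compounds 96 h at 37 C, 5% CO2. Growth inhibition read as loss of luminescence; two-generation exposure targets delayed-death apicoplast inhibitors.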
NS1 inh = blocks influenza NS1 protein function; Potency, µM (series often up to 46.1 µM), for inactives: top-dose activity, positive = more growth; 270,000 compounds, 0.4% hits; calls by dose curve; further: actives are rising curves; nearly all actives have a fitted effect of over 50% in size
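Recovery from NS1-induced slow growth read by OD600 in budding yeast switched to galactose assay medium (pH 6.0, -URA) at 1:100 dilution. Compound 23 nl per well; the matching strain lacking NS1 serves as control.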
Starred values were filed as active, the others as inactive; i = inactive; ? = inconclusive; . = no result given; [ ] = remark or other dose. Unless noted, the call rests on the fitted dose curve; in most records, active means well fitted inhibition curve with a large enough effect; inconclusive means small, poorly fitted or top-dose-only effect, or another doubt; inactive means no such curve, though single readings can be large or run the other way. Potency means the concentration at half of the fitted maximal effect.

SMILES	VACV mCherry inh	Pf growth 48h	VACV Venus inh	HCV inhibitor	Pf growth 96h	NS1 inh
COc1cccc(CN2CCN(C(=O)Cc3ccccc3OC)CC2)c1	.	-13%	.	-7%	?	-3%
CCOC(=O)c1csc(NC(=O)c2cc(=O)c3ccccc3o2)n1	.	4%	.	-28%	0.074µM*	.
Cc1ncc([N+](=O)[O-])n1CC(=O)Nc1ccccc1F	.	28%	.	13%	?	0%
CC(C)CCNC(=O)CCC(=O)NNc1nc2ccccc2c2nc(-c3ccccc3)nn12	-19%	15%	-7%	-24%	10µM*	-6%
CC(=O)OC12COC1CC(O)C1(C)C(=O)C(O)C3=C(C)C(O)CC(O)(C(OC(=O)c4ccccc4)C21)C3(C)C (stereo not drawn)	-2%	.	-19%	?	.	.
COc1ccc(NC(=O)C2(C)CCN2CCOc2ccc(C)cc2)cc1OC (stereo not drawn)	1%	.	-9%	.	.	.
CNC(=O)N(C1=NCC(C)S1)c1ccc(F)cc1F (stereo not drawn)	.	5%	.	?	-7%	-39%
CC[C@@]12C(=O)N(c3cccc(C)c3)C(=O)N1[C@H](c1ccc(Br)cc1)[C@@H]1C(=O)N(C(C)(C)C)C(=O)[C@@H]12	?	3.3µM*	?	-18%	2.3µM*	17%
COCCOc1cc(COC)nc(-c2cccc(C)c2)n1	.	-2%	.	-23%	-4%	-8%
CCN1C(=O)[C@H]2[C@@H](c3ccc(C)cc3)N3C(=O)N(c4cccc(Cl)c4)C(=O)[C@@]3(Cc3ccccc3)[C@H]2C1=O	i	?	-12%	?	?	.
O=C(c1ccc(Cl)c(S(=O)(=O)N2CCOCC2)c1)N(Cc1ccco1)Cc1cccs1	-22%	?	-12%	?	2.6µM*	.
COc1ccc(NC(=O)CN(C)C(=O)CSC(c2ccccc2)c2ccccc2)cc1	.	?	.	13µM*	?	.
CCN1CCCC1CNC(=O)c1ccc2c(c1)NC(=O)/C(=C\c1ccc(OC)c(OC)c1)S2 (stereo not drawn)	.	4.7µM*	.	0.79µM*	?	4%
O=S(=O)(N1CCOCC1)N1CCCN(S(=O)(=O)N2CCOCC2)CC1	.	-8%	-22%	6%	28%	0%
O=C(NCc1ccco1)c1cnn2c(C(F)(F)F)cc(-c3cccs3)nc12	.	?	-38%	-15%	9.3µM*	-3%
Cn1c(SCC(=O)CC(=O)Nc2ccccc2)nnc1-c1ccc(O)cc1	-7%	4%	0%	-10%	12µM*	?
CCc1cc2c(=O)[nH]c(N3CCCC3)nc2s1	-10%	92%	-13%	8%	88%	-1%
COC(=O)C1=C(c2ccccc2)C[C@@H]2CC[C@H]1N2C(=O)N1CCC(O)CC1	i	.	?	10%	.	.
Cc1oc(-c2ccccc2Cl)nc1Cn1cccc1C1=NC(c2ccccc2)CO1 (stereo not drawn)	-28%	-1%	-12%	11µM*	?	0%
Cc1ccccc1NC(=O)C1CCCN(S(=O)(=O)c2c(C)noc2C)C1 (stereo not drawn)	-5%	-4%	-1%	21%	-18%	5%
CCCCSc1cnn(-c2ccccc2)c(=O)c1SCCCC	.	12µM*	.	?	12µM*	0%
CN1CCN(c2c(/C=N/O)c3ccccc3n2C)CC1	-6%	0%	-7%	-18%	22%	0%
COc1ccc(N2CC(O)=C(c3nc(-c4ccccc4)cs3)C2=N)cc1	-6%	?	-6%	-13%	0.47µM*	-4%
O=c1[nH]c(=S)ccn1C1OC(CO)C(O)C1O (stereo not drawn)	-7%	.	-4%	30%	.	.
O=C1Nc2ccccc2/C1=C/c1cnc[nH]1	.	?	.	1%	?	-73%
SMILES	VACV mCherry inh	Pf growth 48h	VACV Venus inh	HCV inhibitor	Pf growth 96h	NS1 inh
O=c1c2cnn(-c3ccccc3Cl)c2ncn1Cc1cccnc1	.	?	.	21%	13µM*	-7%
COc1ccc(CNC(=O)C2(CC3CC(c4ccccc4)=NO3)CCN(C(=O)C3CCCC3)CC2)cc1 (stereo not drawn)	8%	?	-18%	-13%	5.2µM*	14%
CCOc1ccc(NC(=O)NCc2ccccn2)cc1	.	29%	.	6%	152%	16%
CCOc1ccc(S(=O)(=O)N(C)C2CCCCC2)cc1	-25%	28%	1%	-2%	1.7µM*	-32%
COc1cc(/C=C(\C#N)c2[nH]nc(N)c2C#N)cc(OC)c1O	-7%	.	18%	?	.	8%
Cc1nonc1C1CCCN1Cc1nc(-c2ccccc2Cl)oc1C (stereo not drawn)	.	?	.	-12%	100%	-5%
O=S(=O)(c1c(F)cccc1F)N1CCN(Cc2c(O)ccc3ccccc23)CC1	.	?	.	-1%	-30%	.
COc1cc(CCN=Cc2cc(Cl)cc(Cl)c2O)c([N+](=O)[O-])cc1OC	13%	.	3%	.	.	.
CCOC(=O)c1c(NC(=O)C2COc3ccccc3O2)sc(C)c1C (stereo not drawn)	-18%	5.9µM*	-22%	8%	7%	-3%
O=C(N/N=C/c1cn(-c2ccccc2)nc1-c1cc2ccccc2o1)c1ccncc1	-25%	-33%	-29%	?	-45%	4%
O=C(Nc1c(-c2ccccc2)nc2ccccn12)c1ccco1	.	39%	.	3%	72%	-8%
Cc1noc(C)c1S(=O)(=O)N(CC(=O)NC1CCC(C)CC1)c1ccc(C(C)C)cc1 (stereo not drawn)	.	10µM*	.	-7%	?	6%
O=C(C[C@H]1C/C=C\C[C@H](Cc2ccc(F)cc2)C(=O)O[C@@H](c2ccccc2)CNC1=O)N[C@H](CO)Cc1ccccc1	i	.	?	-24%	.	.
CCCc1cc(=O)oc2c(C)c(OCC(=O)Nc3cccnc3)ccc12	0%	3.3µM*	1%	?	2.3µM*	-3%
CN(Cc1ccc(Cl)cc1Cl)C(=O)Cc1ccc(S(=O)(=O)N2CCOCC2)s1	-27%	.	-18%	.	.	.
O=C(O)c1ccc2c(=O)[nH]c(CCl)nc2c1	i	?	-15%	14%	13µM*	.
COc1ccc(CNc2ccc3c(c2)ncn3-c2ccccc2OC)cc1	i	15µM*	-13%	?	13µM*	-70%
COC(=O)C1=C(c2ccc(F)cc2OCc2ccccc2)C[C@@H]2CC[C@H]1N2C(=O)NCc1ccc2c(c1)OCO2	-29%	2.9µM*	?	10µM*	?	.
Cc1ccc(-c2nc(S(=O)(=O)c3ccc(F)cc3)c(SCC(=O)NCC3CCCO3)o2)cc1 (stereo not drawn)	-7%	8%	-2%	2%	0%	9%
CNC(=S)N(C)/N=C1/C(=O)N(Cc2c(Cl)cccc2Cl)c2ccccc21	-15%	?	-21%	13µM*	?	.
